Source: publication PMC4336329 (PLoS ONE, 2015)
The whole screen tested about 310,000 compounds, of which about 14,000 (4.5%) showed an effect of 50% or more. The effect is printed as a negative number. For the sample, strong results were picked, then their nearest neighbours and some compounds at random.

Target: human ether-à-go-go-related gene (hERG) potassium channel (human, UniProt Q12809)
Experiment: primary screen, population patch clamp on CHO cells stably expressing hERG; higher = less effect of the substance
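Note: peak tail current of the secondary pulse compared with the same well before compound.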

human ether-à-go-go-related gene (hERG) potassium channel, sequence (Q12809 whole entry, looked up): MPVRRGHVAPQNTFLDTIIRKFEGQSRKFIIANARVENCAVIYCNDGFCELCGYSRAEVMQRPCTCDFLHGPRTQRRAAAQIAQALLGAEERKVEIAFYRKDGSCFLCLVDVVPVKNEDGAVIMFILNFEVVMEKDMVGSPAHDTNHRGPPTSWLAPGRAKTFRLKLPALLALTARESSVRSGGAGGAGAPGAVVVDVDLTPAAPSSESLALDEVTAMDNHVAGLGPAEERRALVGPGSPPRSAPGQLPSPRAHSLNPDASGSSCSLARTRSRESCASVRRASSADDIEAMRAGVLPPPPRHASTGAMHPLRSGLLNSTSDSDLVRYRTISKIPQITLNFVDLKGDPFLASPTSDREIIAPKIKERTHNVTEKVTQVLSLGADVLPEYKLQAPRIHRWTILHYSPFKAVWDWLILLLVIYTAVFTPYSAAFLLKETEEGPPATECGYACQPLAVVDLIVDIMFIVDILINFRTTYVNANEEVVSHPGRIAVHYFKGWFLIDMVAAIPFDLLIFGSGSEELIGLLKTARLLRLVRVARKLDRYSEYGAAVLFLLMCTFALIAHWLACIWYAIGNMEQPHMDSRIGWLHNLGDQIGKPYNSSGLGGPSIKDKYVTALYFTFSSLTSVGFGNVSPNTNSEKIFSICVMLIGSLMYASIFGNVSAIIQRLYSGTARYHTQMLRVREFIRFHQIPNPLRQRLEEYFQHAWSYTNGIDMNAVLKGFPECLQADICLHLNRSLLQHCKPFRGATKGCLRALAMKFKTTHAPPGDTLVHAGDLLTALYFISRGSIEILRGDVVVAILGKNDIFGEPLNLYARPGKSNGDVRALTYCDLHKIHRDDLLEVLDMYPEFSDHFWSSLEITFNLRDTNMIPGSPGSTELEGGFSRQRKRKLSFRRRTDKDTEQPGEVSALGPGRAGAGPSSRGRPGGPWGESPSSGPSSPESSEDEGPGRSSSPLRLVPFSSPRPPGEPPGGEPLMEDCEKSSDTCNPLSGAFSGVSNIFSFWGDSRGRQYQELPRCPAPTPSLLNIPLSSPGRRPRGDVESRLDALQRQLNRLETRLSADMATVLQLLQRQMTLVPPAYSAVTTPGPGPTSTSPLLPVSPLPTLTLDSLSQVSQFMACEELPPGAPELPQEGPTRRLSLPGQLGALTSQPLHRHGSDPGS

Structure (SMILES)	hERG current change (%, negative = inhibition) at 10uM [%]
COc1ccc(NC(=S)NCc2ccco2)c(OC)c1	-2.08
Nc1nnc(-c2ccccc2)c(-c2ccccc2)n1	-10.7
CS(=O)(=O)c1cccc(C(=O)N(CCc2ccccc2)Cc2cccs2)c1	-48.6
O=C(CC(NS(=O)(=O)c1ccc(Cl)cc1)c1ccco1)NC1CCCC1 (centres unmarked)	-8
CC1CCCCN1S(=O)(=O)c1ccc(C(=O)N2CCOCC2)cc1 (centres unmarked)	16.8
COc1cc(Nc2c3c(nc4ccccc24)CCC3)cc(OC)c1OC	-60
CNC(=O)CCn1nc(-c2ccc(C)cc2)c2ccccc2c1=O	-8.28
O=S(=O)(c1cccc(F)c1)N1CCN(C(=S)NCc2ccccc2)CC1	-0.89
O=C(NNC(=S)Nc1ccc(Cl)cc1Cl)C1CC1	-24
CC(=O)N1CCN(CCN2C(C)=CC(=C(C#N)C#N)C=C2C)CC1	-3.8
CCN1CCN(C(c2cccc(OC)c2)c2sc3nc(C)nn3c2O)CC1 (centres unmarked)	19.7
CCOC(=O)c1ccc2c(c1)n(CC)c(/C=C/Nc1ccccc1)[n+]2CC.[I-]	-80
Cc1ccc(C)c(N=Cc2c(O)c3ccccc3oc2=O)c1	16.3
Cc1ccc(-c2nnc(SCC(=O)Nc3ccccc3F)o2)cc1	6.53
C=CCOC(=O)C1=C(C)NC(SCC(=O)N(CC)CC)=C(C#N)C1c1ccccc1 (centres unmarked)	-21.9
C=CCc1ccc(OC(=O)c2ccccc2)c(OC)c1	5.73
O=C(O)C(=O)O.S=C(NCCc1ccccc1)N1CCN(Cc2ccccc2)CC1	0.0203
Cc1ccc(S(=O)(=O)NC(C)(C)CN2CCNCC2)cc1	-9.34
CC(C)CC(=O)NCC(C)NC(=O)CC(C)C (centres unmarked)	3.51
CCCCc1nc2cc(C(=O)NCc3ccccn3)ccc2o1	2.61
Cc1c(-c2cccc(Cl)c2)nc2ccccc2c1C(=O)NC1CC1	-60.6
O=S(=O)(c1ccc(Cl)cc1)N1CCN(Cc2c[nH]c3ccccc23)CC1	-18.8
COc1cc(C)c(-c2nc(CN3C[C@@H]4C[C@@H](C3)c3cccc(=O)n3C4)c(C)o2)cc1C	-57.6
Nc1nnn(CC(=O)N/N=C/c2cccc(Cl)c2)n1	4.76
CN1CCN(CCC(=O)Nc2ccccc2)CC1	-5.19
CN1CCCCc2c1nc1ccccc1c2N.O=C(O)c1cncc(Br)c1	-82.5
Cc1ccc(C2(C)NC(=O)N(CC(=O)NNC(=O)c3ccoc3C)C2=O)cc1 (centres unmarked)	26.6

Structure (SMILES)	hERG current change (%, negative = inhibition) at 10uM [%]
O=C(CN1C(=O)C2CC=C(Cl)CC2C1=O)Nc1ccc(C(=O)O)cc1 (centres unmarked)	3.39
CCCCN1C(N)=NC[C@@H]1C(C)O (some centres unmarked)	15.9
CCOCCCn1c(SCC(=O)Nc2ccc(OC)cc2)nc2ccccc2c1=O	-11
COc1ccc(-c2oc3ccc(-c4cc(OC)c(OC)c(OC)c4)cc3c2-c2ccc(OC)cc2)cc1	13.6
O=C(O)CCc1nn2c3ccccc3nc2n(Cc2ccccc2)c1=O	36.2
Cn1cc(CN2CCC(n3nccc3NC(=O)C3CCCC3)CC2)cn1	12.6
Cc1ccc(CNCCCSc2nc(C)cc(C)n2)cc1.Cl	-52.3
O=C(Nc1cccc2nsnc12)c1ccc(-c2cccc(Cl)c2)o1	10.4
CC(C)c1ccc(C(=O)NCCCN2CCN(CCCNC(=O)c3ccc(C(C)C)cc3)CC2)cc1	-84.3
COc1ccc(-c2csc(CCn3nc(C)cc3C)n2)cc1	4.1
Cc1cc(NC(=O)CSc2nc(=O)n(CCN(C)C)c3c2CCCC3)no1	-6.91
CC1(c2ccc(OC(F)F)cc2)NC(=O)N(CC(=O)Nc2ccc(F)cc2)C1=O (centres unmarked)	-45.5
CC12COC3(C(=O)Nc4ccc(F)cc4)CC1CCC32C (centres unmarked)	-18
COc1ccc(CN(C(=O)c2cnccn2)C(C(=O)NC(C)(C)C)c2cc(OC)c(OC)c(OC)c2)cc1 (centres unmarked)	1.58
Cc1cc(C)c2nc(-c3cccnc3)cc(C(=O)NC(C)c3cnn(C)c3C)c2c1 (centres unmarked)	-30.6
CC(NS(=O)(=O)c1ccccc1)C(c1cccs1)N1CCN(C)CC1 (centres unmarked)	5.5
CCN(CC)/C(N)=N/c1nc(C)cc(C)n1	7.16
CCOc1ccc(NC(=S)NCCCN2CCN(c3ccc(OC)cc3)CC2)cc1	-70.7
CCOc1ccc(-n2c(SCC(=O)OC)nc3sc4c(c3c2=O)CCN(C)C4)cc1	-0.924
O=S(=O)(c1ccccc1)N1CCC(Oc2ccc(-n3cnnn3)cc2)CC1	-74.8
COC(=O)c1ccc(C(=O)NC2CC(C)(C)Cc3c2cnn3-c2ccc(F)cc2)nc1 (centres unmarked)	-23.4
CCN(CC)CCn1c(OC)cc(=O)[nH]c1=O	17.6
CCC(=O)N1CCN(c2nc3ccc(Br)cc3s2)CC1	-44.2
COc1cccc(NC(=O)c2cc3c(=O)n4ccccc4nc3n(CC(C)C)c2=N)c1	-82
O=C(CN1CCN(Cc2ccccc2)CC1)N/N=C/c1ccc(Br)s1	-60
COc1ccc(CN2CCC(C)CC2)cc1OCc1ccccc1	-49.6
